According to PubChem BioAssay AID1159580 (chemical genetic matrix, 2015):
The campaign covered roughly 5,500 compounds. About 2,000 (36%) were called active. Another 18% or so got no clear call; they are omitted. Rule as the data show it: active = normalized growth mostly below about 0.91 (no sharp cut-off); inconclusive = no clear call, values can overlap the other calls; inactive = mostly above about 0.92. The list shows a part of the results.

Assay: chemical genetic growth profiling, strain panel (AID 1159580);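 also: tested at 20 µM; growth read once vehicle control cultures reached saturation at 30 °C; 1 = growth at the plate median or of vehicle wells; lower values mean less growth of the strain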
Conditions: S. cerevisiae deletion strains, growth OD

Measured: normalized growth

CC1(C)C(C(Cl)Cl)C2(Cl)C(Cl)C(Cl)C1(Cl)C2(Cl)Cl (centres undefined)
active: locus YDR137W, strain rgp1, stronger effect = lower value 0.839 | locus YHR013C, strain ard1, stronger effect = lower value 0.798 | locus YJL129C, strain trk1, stronger effect = lower value 0.841
inactive: locus YAL013W, strain DEP1, stronger effect = lower value 0.984 | locus YAL021C, strain ccr4, stronger effect = lower value 1.07 | locus YAL026C, strain drs2, stronger effect = lower value 0.996 | locus YAL030W, strain snc1, stronger effect = lower value 0.984 | locus YBL061C, strain skt5, stronger effect = lower value 0.983 | locus YBR009C, strain hhf1, stronger effect = lower value 0.976 | locus YBR021W, strain FUR4, stronger effect = lower value 0.996 | locus YBR023C, strain chs3, stronger effect = lower value 0.978 | locus YBR171W, strain sec66, stronger effect = lower value 0.978 | locus YBR229C, strain ROT2, stronger effect = lower value 0.987 | locus YBR231C, strain swc5, stronger effect = lower value 0.979 | locus YBR279W, strain paf1, stronger effect = lower value 0.992 | locus YCL011C, strain gbp2, stronger effect = lower value 0.993 | locus YCL016C, strain dcc1, stronger effect = lower value 0.979 | locus YCL029C, strain bik1, stronger effect = lower value 0.972 | locus YCL061C, strain MRC1, stronger effect = lower value 0.981 | locus YCL069W, strain vba3, stronger effect = lower value 0.993 | locus YCR088W, strain abp1, stronger effect = lower value 0.989 | locus YDL005C, strain med2, stronger effect = lower value 0.981 | locus YDL035C, strain GPR1, stronger effect = lower value 0.972 | locus YDL040C, strain nat1, stronger effect = lower value 0.984 | locus YDL074C, strain BRE1, stronger effect = lower value 1.02 | locus YDL101C, strain DUN1, stronger effect = lower value 0.991 | locus YDL134C, strain PPH21, stronger effect = lower value 0.986 | locus YDL185W, strain tfp1, stronger effect = lower value 0.989 | locus YDL192W, strain arf1, stronger effect = lower value 0.978 | locus YDR001C, strain nth1, stronger effect = lower value 0.992 | locus YDR069C, strain doa4, stronger effect = lower value 0.967 | locus YDR101C, strain arx1, stronger effect = lower value 0.99 | locus YDR150W, strain NUM1, stronger effect = lower value 0.999 | locus YDR159W, strain sac3, stronger effect = lower value 0.892 | locus YDR162C, strain NBP2, stronger effect = lower value 0.988 | locus YDR195W, strain ref2 0.997 | locus YDR297W, strain sur2, stronger effect = lower value 0.977 | locus YDR318W, strain mcm21, stronger effect = lower value 0.971 | locus YDR334W, strain swr1, stronger effect = lower value 0.997 | locus YDR335W, strain msn5, stronger effect = lower value 0.993 | locus YDR388W, stronger effect = lower value 0.959 | locus YDR392W, strain spt3, stronger effect = lower value 0.836 | locus YDR502C, strain sam2, stronger effect = lower value 0.974 | locus YEL003W, strain gim4, stronger effect = lower value 0.984 | locus YEL037C, strain rad23, stronger effect = lower value 0.995 | locus YEL061C, strain CIN8 (second series), stronger effect = lower value 0.995 | locus YEL061C, strain CIN8, stronger effect = lower value 0.994 | locus YER015W, strain faa2, stronger effect = lower value 0.979 | locus YER016W, strain bim1, stronger effect = lower value 0.984 | locus YER110C, stronger effect = lower value 0.981 | locus YER111C, strain swi4, stronger effect = lower value 1 | locus YER155C, strain BEM2 (second series), stronger effect = lower value 0.965 | locus YER155C, strain BEM2, stronger effect = lower value 0.983 | locus YER167W, strain BCK2, stronger effect = lower value 0.968 | locus YFR010W, strain ubp6, stronger effect = lower value 1 | locus YGL078C, strain dbp3, stronger effect = lower value 0.975 | locus YGL086W, strain mad1, stronger effect = lower value 0.981 | locus YGL167C, strain pmr1, stronger effect = lower value 0.973 | locus YGL173C, strain kem1, stronger effect = lower value 0.972 | locus YGL227W, strain vid30, stronger effect = lower value 0.99 | locus YGL240W, strain doc1, stronger effect = lower value 0.963 | locus YGL248W, strain PDE1, stronger effect = lower value 0.991 | locus YGL253W, strain hxk2, stronger effect = lower value 0.989 | locus YGR078C, strain PAC10, stronger effect = lower value 0.989 | locus YGR135W, strain pre9, stronger effect = lower value 0.971 | locus YGR229C, strain SMI1, stronger effect = lower value 0.962 | locus YGR252W, strain gcn5, stronger effect = lower value 0.962 | locus YHR027C, strain rpn1, stronger effect = lower value 0.977 | locus YHR030C, strain SLT2, stronger effect = lower value 0.965 | locus YHR079C, strain IRE1 (second series), stronger effect = lower value 0.965 | locus YHR094C, strain hxt1, stronger effect = lower value 0.974 | locus YHR129C, strain ARP1, stronger effect = lower value 0.996 | locus YHR142W, strain chs7, stronger effect = lower value 0.992 | locus YHR200W, strain rpn10, stronger effect = lower value 0.977 | locus YIL066C, strain RNR3, stronger effect = lower value 0.955 | locus YIL073C, strain SPO22, stronger effect = lower value 0.883 | locus YIL125W, strain kgd1, stronger effect = lower value 0.979 | locus YIR030C, strain dcg1, stronger effect = lower value 0.972 | locus YJL092W, strain hpr5, stronger effect = lower value 0.986 | locus YJL095W, strain BCK1 (second series), stronger effect = lower value 0.983 | locus YJL095W, strain BCK1, stronger effect = lower value 0.991 | locus YJL115W, strain asf1, stronger effect = lower value 0.99 | locus YJL134W, strain LCB3, stronger effect = lower value 0.986 | locus YJL154C, strain vps35, stronger effect = lower value 0.993 | locus YJL164C, strain tpk1, stronger effect = lower value 0.975 | locus YJL166W, strain qcr8, stronger effect = lower value 0.904 | locus YJL168C, strain set2, stronger effect = lower value 0.978 | locus YJL187C, strain SWE1 (second series), stronger effect = lower value 0.983 | locus YJL187C, strain SWE1, stronger effect = lower value 0.988
